# PubChem BioAssay (EPA / NIEHS)
# Activity calls are given as the source filed them. The calls were made as follows: active = hit-call score of the fitted dose curve at least 0.9, where 1 is the maximum; inactive = score below 0.9.
# Key:
# [1] = IUF_NPC2c_oligodendrocyte_migration_120hr: Leibniz Research Institute for Environmental Medicine (IUF) 120-hour Neural Progenitor Cell Migration Assay for Oligodendrocyte Migration (NPC2c) (AID 2284297);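 also: O4-positive oligodendrocyte migration distance divided by radial glia migration distance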
# Summary of the method: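 Primary hNPC spheres migrating on extracellular matrix, exposed five days to a 7-point dilution series with solvent control. Oligodendrocyte migration was scored by high-content imaging of O4 immunostaining and expressed relative to radial glia distance.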
# [2] = read-out: Interleukin 2 (IL2), IL2 (gene 3558); assay: BSK_BT_xIL2: BioMAP Diversity Plus: BT Assay for Interleukin 2 (IL2) Biomarker Activity (AID 2284245); settings: primary human B cells with PBMC
# Summary of the method: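 Human B cell plus PBMC co-culture, 24 h after chemical dosing; secreted IL-2 quantified by Luminex xMAP multiplex, fitted for signal gain against DMSO baseline.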
# [3] = read-out: Basic fibroblast growth factor (bFGF), FGF2 (gene 2247); assay: BSK_MyoF_bFGF: BioMAP Diversity Plus: MyoF Assay for Basic fibroblast growth factor (bFGF) Biomarker Activity (AID 2284246); settings: primary human lung fibroblasts
# Summary of the method: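 Human lung fibroblast cultures were dosed and measured 24 h later in 96-well format. bFGF biomarker levels quantified by ELISA, with activity fitted in the positive direction against DMSO.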
# [4] = read-out: Collagen IV, COL4A1 (gene 1282); assay: BSK_MyoF_CollagenIV: BioMAP Diversity Plus: MyoF Assay for Collagen IV Biomarker Activity (AID 2284247); settings: primary human lung fibroblasts
# Summary of the method: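 Primary human lung fibroblasts (MyoF system) dosed 24 h; Collagen IV measured by ELISA. Activity fitted in positive direction against DMSO; cytotoxicity tracked by SRB total-protein staining in parallel cultures.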
# [5] = read-out: Plasminogen activator inhibitor-1 (PAI1), SERPINE1 (gene 5054); assay: BSK_MyoF_PAI1: BioMAP Diversity Plus: MyoF Assay for Plasminogen activator inhibitor-1 (PAI1) Biomarker Activity (AID 2284256); settings: primary human lung fibroblasts;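 also: PAI-1 protein level measured by ELISA in fibroblast cultures; PAI-1 read 24 h after compound addition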
# Summary of the method: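 Activity reflects increased PAI-1, determined by ELISA and compared with DMSO, in human lung fibroblasts treated for 24 h.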
# [6] = read-out: Interleukin-8 (IL8), CXCL8 (gene 3576); assay: BSK_MyoF_IL8: BioMAP Diversity Plus: MyoF Assay for Interleukin-8 (IL8) Biomarker Activity (AID 2284261); settings: primary human lung fibroblasts
# Summary of the method: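 In this multiplexed primary-cell system, fibroblasts from human lung are treated with chemicals, and IL-8 is detected by ELISA at 24 h, with DMSO serving as the negative reference.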
# Decorin, DCN (gene 1634) = assay: BSK_MyoF_Decorin: BioMAP Diversity Plus: MyoF Assay for Decorin Biomarker Activity (AID 2284265); settings: primary human lung fibroblasts
# Summary of the method: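 Lung fibroblast cultures, 24 h chemical exposure. Decorin by ELISA, positive fitting direction, DMSO baseline.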
# [7] = BSK_MyoF_SRB: Viability Assessment in the BioMAP Diversity Plus: MyoF Assay (AID 2284267); settings: primary human lung fibroblasts;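 also: total protein by SRB absorbance in parallel cultures as cytotoxicity measure; cells assessed 24 h after compound addition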
# Summary of the method: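 Human lung fibroblasts, 24 h after chemical dosing; total protein measured by 0.1% sulforhodamine B staining after 10% TCA fixation, read at 560 nm, fitted relative to DMSO baseline.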
# [8] = read-out: Matrix Metallopeptidase 1 (MMP1), MMP1 (gene 4312); assay: BSK_MyoF_MMP1: BioMAP Diversity Plus: MyoF Assay for Matrix Metallopeptidase 1 (MMP1) Biomarker Activity (AID 2284268); settings: primary human lung fibroblasts
# Summary of the method: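 MMP1 measured by ELISA 24 h after dosing primary human lung fibroblasts; cytotoxicity checked in parallel cultures by sulforhodamine B total-protein staining read at 560 nm.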
# [9] = read-out: TIMP metallopeptidase inhibitor 1 (TIMP1), TIMP1 (gene 7076); assay: BSK_MyoF_TIMP1: BioMAP Diversity Plus: MyoF Assay for TIMP metallopeptidase inhibitor 1 (TIMP1) Biomarker Activity (AID 2284269); settings: primary human lung fibroblasts
# Experimental: BSK_MyoF is a cell-based, multiplexed-readout assay that uses lung fibroblasts, […], with measurements taken at 24 hours after chemical dosing in a microplate: 96-well plate.BSK_MyoF_TIMP1 is an assay component measured in the BSK_MyoF assay. It measures TIMP-1 antibody related to regulation of gene expression using ELISA technology.Data from the assay component BSK_MyoF_TIMP1 was analyzed at the endpoint, BSK_MyoF_TIMP1, in the positive analysis fitting direction relative to DMSO as the negative control and baseline of activity. Using a type of binding reporter, gain or loss-of-signal activity can be used to understand protein changes. […]
# The levels of cell surface (or secreted, indicated by the prefix "s") biomarker endpoints were measured by ELISA. Overt cytotoxicity to cells in confluent adherent cultures (all systems other than the BT system) was assessed by measuring total protein levels using sulforhodamine B (SRB) staining in parallel cultures at the time of biomarker measurements, indicated as SRB endpoints. For proliferation assays for adherent cell types, individual cell types are cultured at sub-confluence and relative cell numbers quantified by SRB staining at time points optimized for each system (48 h: 3C and CASM3C systems; 72 h: BT and HDF3CGF systems; 96 h: SAg system). […] Plates were read after 6 h.
structure (smiles),measurement,setting,value
CO/C=C(/C(=O)OC)c1ccccc1Oc1cc(Oc2ccccc2C#N)ncn1,outcome,[1],inactive
CC(C)(C)c1ccc(CSc2cnn(C(C)(C)C)c(=O)c2Cl)cc1,outcome,[1],inactive
C=CC1(C)OC(=O)N(c2cc(Cl)cc(Cl)c2)C1=O (stereo not drawn),outcome,[1],inactive
CCCCOC(=O)c1ccccc1C(=O)OCCCC,outcome,[1],inactive
CCOC(=O)CC(SP(=S)(OC)OC)C(=O)OCC (stereo not drawn),outcome,[1],inactive
N#Cc1nn(-c2c(Cl)cc(C(F)(F)F)cc2Cl)c(N)c1S(=O)C(F)(F)F (stereo not drawn),outcome,[1],inactive
COP(=S)(OC)Oc1nc(Cl)c(Cl)cc1Cl,outcome,[1],inactive
COC(=O)N(OC)c1ccccc1COc1ccn(-c2ccc(Cl)cc2)n1,outcome,[1],inactive
CN(C)C(=S)SSC(=S)N(C)C,AC50,[1],28.1 µM (active)
COP(N)(=O)SC (stereo not drawn),outcome,[1],inactive
Cc1ccc(-c2c(Cl)nc(C#N)n2S(=O)(=O)N(C)C)cc1,AC50,[1],23.9 µM (active)
CCOc1cc(Oc2ccc(C(F)(F)F)cc2Cl)ccc1[N+](=O)[O-],outcome,[1],inactive
CCCCC(CC)COC(=O)c1ccccc1C(=O)OCC(CC)CCCC (stereo not drawn),outcome,[1],inactive
COc1cnc(OC)n2nc(NS(=O)(=O)c3c(OCC(F)F)cccc3C(F)(F)F)nc12,outcome,[2],inactive
same,outcome,[3],inactive
same,AC50,[4],0.024 µM (active)
same,outcome,[5],inactive
same,outcome,[6],inactive
same,outcome,"Decorin, DCN (gene 1634)",inactive
same,outcome,[7],inactive
same,outcome,[8],inactive
same,outcome,[9],inactive
CNC(=O)ON=CC(C)(C)SC,outcome,[1],inactive
